# Data as given in PubChem BioAssay AID1159580 (chemical genetic matrix, 2015).
# Several values for one entry are separate records, joined by “and”; a condition that tells them apart may be missing. Equal values may be shown once. Hit rate of the full screen: of about 5,500 compounds, about 2,000 (36%) were called active. Another 18% or so got no clear call; they are omitted. The list shows a part of the results. Unmarked numbers belong to inactive results. Cut-off read from the data, not from the text of the source: active = normalized growth mostly below about 0.91 (no sharp cut-off); inconclusive = no clear call, values can overlap the other calls; inactive = mostly above about 0.92.
# Experiment: chemical genetic growth profiling, strain panel (AID 1159580);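 note: tested at 20 µM; growth read once vehicle control cultures reached saturation at 30 °C; 1 = growth at the plate median or of vehicle wells; lower values mean less growth of the strain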
# Details: S. cerevisiae deletion strains, growth OD
structure (smiles),measurement,setting,value
C=CCc1ccc(O)c(OC)c1,normalized growth,"locus YAL013W, strain DEP1, stronger effect = lower value",0.971
same,normalized growth,"locus YAL021C, strain ccr4, stronger effect = lower value",1.01
same,normalized growth,"locus YAL026C, strain drs2, stronger effect = lower value",1
same,normalized growth,"locus YAL030W, strain snc1, stronger effect = lower value",0.989
same,normalized growth,"locus YBL061C, strain skt5, stronger effect = lower value",0.986
same,normalized growth,"locus YBR009C, strain hhf1, stronger effect = lower value",1.02
same,normalized growth,"locus YBR021W, strain FUR4, stronger effect = lower value",1.05
same,normalized growth,"locus YBR023C, strain chs3, stronger effect = lower value",1
same,normalized growth,"locus YBR171W, strain sec66, stronger effect = lower value",0.994
same,normalized growth,"locus YBR229C, strain ROT2, stronger effect = lower value",0.94
same,normalized growth,"locus YBR231C, strain swc5, stronger effect = lower value",0.907 (active)
same,normalized growth,"locus YBR279W, strain paf1, stronger effect = lower value",0.997
same,normalized growth,"locus YCL011C, strain gbp2, stronger effect = lower value",1.01
same,normalized growth,"locus YCL016C, strain dcc1, stronger effect = lower value",1.01
same,normalized growth,"locus YCL029C, strain bik1, stronger effect = lower value",0.949
same,normalized growth,"locus YCL061C, strain MRC1, stronger effect = lower value",1.01
same,normalized growth,"locus YCL069W, strain vba3, stronger effect = lower value",0.993
same,normalized growth,"locus YCR088W, strain abp1, stronger effect = lower value",0.984
same,normalized growth,"locus YDL005C, strain med2, stronger effect = lower value",1.01
same,normalized growth,"locus YDL035C, strain GPR1, stronger effect = lower value",0.992
same,normalized growth,"locus YDL040C, strain nat1, stronger effect = lower value",0.98
same,normalized growth,"locus YDL074C, strain BRE1, stronger effect = lower value",0.967
same,normalized growth,"locus YDL101C, strain DUN1, stronger effect = lower value",0.961
same,normalized growth,"locus YDL185W, strain tfp1, stronger effect = lower value",0.975
same,normalized growth,"locus YDL192W, strain arf1, stronger effect = lower value",0.896 (active)
same,normalized growth,"locus YDR001C, strain nth1, stronger effect = lower value",0.982
same,normalized growth,"locus YDR069C, strain doa4, stronger effect = lower value",1
same,normalized growth,"locus YDR101C, strain arx1, stronger effect = lower value",0.947
same,normalized growth,"locus YDR137W, strain rgp1, stronger effect = lower value",0.978
same,normalized growth,"locus YDR150W, strain NUM1, stronger effect = lower value",0.938
same,normalized growth,"locus YDR159W, strain sac3, stronger effect = lower value",0.949
same,normalized growth,"locus YDR162C, strain NBP2, stronger effect = lower value",0.967
same,normalized growth,"locus YDR195W, strain ref2",0.925
same,normalized growth,"locus YDR297W, strain sur2, stronger effect = lower value",0.988
same,normalized growth,"locus YDR318W, strain mcm21, stronger effect = lower value",0.925
same,normalized growth,"locus YDR334W, strain swr1, stronger effect = lower value",0.983
same,normalized growth,"locus YDR335W, strain msn5, stronger effect = lower value",0.996
same,normalized growth,"locus YDR388W, stronger effect = lower value",0.944
same,normalized growth,"locus YDR392W, strain spt3, stronger effect = lower value",0.841
same,normalized growth,"locus YDR502C, strain sam2, stronger effect = lower value",0.956
same,normalized growth,"locus YEL003W, strain gim4, stronger effect = lower value",0.994
same,normalized growth,"locus YEL037C, strain rad23, stronger effect = lower value",0.989
same,normalized growth,"locus YEL061C, strain CIN8 (second series), stronger effect = lower value",0.992
same,normalized growth,"locus YEL061C, strain CIN8, stronger effect = lower value",0.923 (active)
same,normalized growth,"locus YER015W, strain faa2, stronger effect = lower value",0.995
same,normalized growth,"locus YER016W, strain bim1, stronger effect = lower value",0.994
same,normalized growth,"locus YER110C, stronger effect = lower value",0.908
same,normalized growth,"locus YER111C, strain swi4, stronger effect = lower value",0.996
same,normalized growth,"locus YER155C, strain BEM2 (second series), stronger effect = lower value",0.789 (active)
same,normalized growth,"locus YER155C, strain BEM2, stronger effect = lower value",0.93
same,normalized growth,"locus YER167W, strain BCK2, stronger effect = lower value",0.911
same,normalized growth,"locus YFR010W, strain ubp6, stronger effect = lower value",0.999
same,normalized growth,"locus YGL078C, strain dbp3, stronger effect = lower value",0.984
same,normalized growth,"locus YGL086W, strain mad1, stronger effect = lower value",0.942
same,normalized growth,"locus YGL167C, strain pmr1, stronger effect = lower value",0.984
same,normalized growth,"locus YGL173C, strain kem1, stronger effect = lower value",1
same,normalized growth,"locus YGL227W, strain vid30, stronger effect = lower value",0.994
same,normalized growth,"locus YGL240W, strain doc1, stronger effect = lower value",0.955
same,normalized growth,"locus YGL248W, strain PDE1, stronger effect = lower value",0.937
same,normalized growth,"locus YGL253W, strain hxk2, stronger effect = lower value",0.994
same,normalized growth,"locus YGR078C, strain PAC10, stronger effect = lower value",0.929
same,normalized growth,"locus YGR135W, strain pre9, stronger effect = lower value",0.926
same,normalized growth,"locus YGR252W, strain gcn5, stronger effect = lower value",1.19
same,normalized growth,"locus YHR013C, strain ard1, stronger effect = lower value",0.997
same,normalized growth,"locus YHR027C, strain rpn1, stronger effect = lower value",1
same,normalized growth,"locus YHR030C, strain SLT2, stronger effect = lower value",0.942 and 0.988
same,normalized growth,"locus YHR079C, strain IRE1 (second series), stronger effect = lower value",0.927
same,normalized growth,"locus YHR079C, strain IRE1, stronger effect = lower value",0.975
same,normalized growth,"locus YHR094C, strain hxt1, stronger effect = lower value",0.939
same,normalized growth,"locus YHR129C, strain ARP1, stronger effect = lower value",0.931
same,normalized growth,"locus YHR142W, strain chs7, stronger effect = lower value",1.01
same,normalized growth,"locus YHR200W, strain rpn10, stronger effect = lower value",0.937
same,normalized growth,"locus YIL066C, strain RNR3, stronger effect = lower value",0.921
same,normalized growth,"locus YIL073C, strain SPO22, stronger effect = lower value",0.947
same,normalized growth,"locus YIL125W, strain kgd1, stronger effect = lower value",0.942
same,normalized growth,"locus YIR030C, strain dcg1, stronger effect = lower value",0.929
same,normalized growth,"locus YJL092W, strain hpr5, stronger effect = lower value",0.987
same,normalized growth,"locus YJL095W, strain BCK1 (second series), stronger effect = lower value",0.992
same,normalized growth,"locus YJL095W, strain BCK1, stronger effect = lower value",0.937 and 0.962
same,normalized growth,"locus YJL115W, strain asf1, stronger effect = lower value",0.982
same,normalized growth,"locus YJL129C, strain trk1, stronger effect = lower value",0.979
same,normalized growth,"locus YJL134W, strain LCB3, stronger effect = lower value",0.937
same,normalized growth,"locus YJL154C, strain vps35, stronger effect = lower value",0.996
same,normalized growth,"locus YJL164C, strain tpk1, stronger effect = lower value",1.02
same,normalized growth,"locus YJL166W, strain qcr8, stronger effect = lower value",1.03
same,normalized growth,"locus YJL168C, strain set2, stronger effect = lower value",0.929 (active)
same,normalized growth,"locus YJL187C, strain SWE1 (second series), stronger effect = lower value",0.978
